Consider five molecules from PubChem BioAssay.

Assay [1] in a line: Wnt pathway potentiators raising nuclear beta-catenin – imaging, WNT3A-conditioned medium, mouse C2C12, NPC library, primary screen (AID 1117326; in the data active = nuclear beta-catenin stimulation mostly above about 4.2%, no sharp cut-off; inactive = mostly below about 10%; also: reference of the scale not given here). Conditions: stronger effect = higher value.
Assay [2] in a line: stimulators of insulin release from INS-1E, primary screen, cell-based, 5 mM glucose, NPC library (AID 1117329;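 active = compound raises insulin release from rat beta cells at 5 mM glucose, no numeric limit stated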; also: reference of the scale not given here). Conditions: rat INS-1E insulin secretion, at 10 µM, stronger effect = higher value.
A short description of assay [3]: growth inhibition of GSK3B-pretreated HCT116 cells – cell-based, CellTiter-Glo, 0.2 to 20 µM (AID 1117336;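 active = compounds lowering colon cancer cell viability after pretreatment blocking the GSK3B kinase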). Conditions: HCT116 viability after GSK3B inhibitor, at 20 µM, stronger effect = higher value.
A short description of assay [4]: inhibition of endothelial tube formation, primary screen, imaging, VEGF stimulated, CD31 staining, tube area, NPC library (AID 1117340;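 active = compound that reduces growth-factor-driven endothelial tube area in a mixed cell culture, no cutoff stated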). Conditions: VEGF-stimulated ADSC/ECFC co-culture, at 10 µM, stronger effect = higher value.
Assay [5] can be described thus: GLP1 release stimulators, primary, NCI-H716, NPC library (AID 1117341;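 active = compound raises GLP1 secretion from the human gut endocrine cells, with no numeric limit stated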; also: reference of the scale not given here). Conditions: NCI-H716 cells, at 10 µM, stronger effect = higher value.
Assay [6] in a line: HCT116 colon cancer cell growth inhibition, primary screen, CellTiter-Glo luminescence, NPC library (AID 1117342;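 active = compounds that lower survival of HCT116 colon cancer cells in the luminescence readout, no numeric limit stated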). Conditions: at 20 µM (top of the series).
Assay [7] is described as follows: reduced SW480 viability measured with CellTiter-Glo, NPC library, primary (AID 1117343;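 active = compounds that lower viability of the colon cancer cells in the luminescence readout, with no numeric limit stated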). Conditions: CellTiter-Glo luminescence; at 20 µM (top of the series) unless noted. For orientation: In ATP-based viability assays light output follows the ATP content of the culture.
The nature of assay [8]: NPC library primary testing for decreased DLD-1 cell viability via CellTiter-Glo (AID 1117346;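 active = compounds that lower survival of DLD-1 colon cancer cells in the luminescence readout, no cutoff given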). Conditions: DLD-1 viability, CellTiter-Glo luminescence; at 20 µM (top of the series).
A short description of assay [9]: viability loss in pontine glioma line – cell-based, JHH-DIPG-1, MIPE4.0, CellTiter-Glo, qHTS, dose response (AID 1347062; cut-off not given, nearly all actives have AC50 up to about 27 µM;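 as to AC50: cells exposed to compound for two days before readout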). Conditions: JHH-DIPG-1 viability, CellTiter-Glo ATP luminescence.
A short description of assay [10]: viability loss in pontine glioma line – cell-based, SU-DIPG-IV, MIPE4.0, CellTiter-Glo, qHTS, dose response (AID 1347063).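 Also: compound exposure lasted 48 hours before the viability readout.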 Conditions: CellTiter-Glo ATP luminescence.
Assay [11] is described as follows: growth inhibition of DIPG cells – cell-based, MIPE4.0 library, CellTiter-Glo luminescence, qHTS (AID 1347066).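 Also: cells exposed to compound for 48 hours before readout.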 Conditions: SU-DIPG-VI viability, CellTiter-Glo ATP luminescence.
Assay [12] can be described thus: viability loss in pontine glioma line – cell-based, SU-DIPG-XXV, MIPE5.0, CellTiter-Glo, qHTS, dose response (AID 1347065; cut-off not given, nearly all actives have AC50 up to about 26 µM;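 also: cells exposed to compound for 48 hours before ATP readout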). Conditions: CellTiter-Glo ATP luminescence.
Assay [13] is described as follows: JHH-DIPG-1 glioma cell viability, MIPE5.0 library, CellTiter-Glo luminescence, qHTS (AID 1347067; cut-off not given, nearly all actives have AC50 up to about 26 µM;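 also: cells exposed to compound for 48 hours before readout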). Conditions: JHH-DIPG-1 glioma viability, CellTiter-Glo ATP luminescence.
Assay [14] can be described thus: growth inhibition of DIPG cells – cell-based, MIPE5.0 library, qHTS (AID 1347068; cut-off not given, nearly all actives have IC50 up to about 30 µM;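 as to IC50: cells exposed to compound for 48 hours before viability readout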). Conditions: SU-DIPG-XXV viability. In general terms: qHTS replaces the single test concentration by a dilution series.
A short description of assay [15]: viability loss with induced miR-34 in A549 – imaging, A549 dox-inducible miR-34, nuclei and caspase counts, primary screen (AID 1347080;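 active = compounds whose cell count with miR-34 switched on is under 0.7 times the count with it off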). Conditions: A549 miR-34 inducible, Hoechst nuclei count, 48 h.
Assay [16] is described as follows: MELAS cybrid and Rieske KO viability enhancers – cell-based, MELAS cybrids, Rieske KO mouse fibroblasts, CellTiter-Glo, primary screen (AID 1508586;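 active = mean z-score across replicates of 1.96 or higher in either the MELAS or the Rieske mutant cell line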;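 also: z relative to plate mean and SD of compound and empty wells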). Conditions: low glucose.
Assay [17] in a line: blockers of cellular phospholipid synthesis – cell-based, LOPAC library, screen 4, primary screen (AID 1347384; call rule not given here). Conditions: animal cells, phospholipid biosynthesis inhibition screen; at 10 µM.
The nature of assay [18]: galactose survival enhancers in mitochondrial complex I cybrids – cell-based, galactose medium, ATP luminescence, primary screen (AID 1645843;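 active = z-score of at least 1.8 in each of two replicates, scored against plate mean and spread of sample wells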;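 also: positive z means more ATP and so rescue of galactose-driven cybrid death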). Conditions: complex I mutant cybrid cells, 72 h, stronger effect = higher value.
The mark [19] stands for this setting: stronger effect = lower value, cell number ratio, induced over uninduced.
Where [20] appears, read: measured here: relative caspase fold change +Dox/-Dox.
The mark [21] stands for this setting: measured here: total cells with miR-34 induction, stronger effect = lower value.
The mark [22] stands for this setting: measured here: total cells without miR-34 induction.
Setting [23] is: MELAS cybrid survival, CellTiter-Glo 48 h, stronger effect = higher value.
Where [24] appears, read: Rieske KO mouse fibroblast survival, CellTiter-Glo 72 h.

Molecules are shown by their SMILES. Records with an inconclusive call do not appear. Calls of active or inactive are those of the source. Unless noted, the limit is not given here; nearly all actives have AC50 up to about 30 µM.

Broadly, the AC50 is the concentration at which the activity in the assay is half-maximal. On to `Cc1cc(=O)c2c(O)c3c(O)cc(=O)c4c3c3c(cc(O)c1c23)C(C)(C)C=4O`, for which the nuclear beta-catenin stimulation in assay [1] (at 10 µM) was 46.6% (active); in [1] (stimulation, at 2 µM), 68.1%. Moreover, the insulin secretion stimulation in assay [2] is 0.4% (inactive). The viability decrease in assay [3] was 117% (active). The tube area decrease in [4] is 54.9% (active). Also, the GLP1 secretion stimulation in assay [5] is 8% (inactive). Besides, the inhibition of viability in assay [6] is 124% (active). Further, the viability decrease (inhibition) in [7] was 158% (active); in [8] it was 101% (active). The half-maximal activity concentration (AC50) in assay [9] is 0.743 µM (active); in assay [10], 0.469 µM (active); in [11] it was 0.105 µM (active).

Consider `CN(C)C(=O)COC(=O)Cc1ccc(OC(=O)c2ccc(N=C(N)N)cc2)cc1`, for which the nuclear beta-catenin stimulation in [1] (at 10 µM) was 1.4% (inactive); in assay [1] (stimulation, at 2 µM) it was 0.4%. For the same molecule, in assay [2], the insulin secretion stimulation is -0.35% (inactive). For the same molecule, the viability decrease in assay [3] was 16.9% (inactive). Moreover, the tube area decrease in assay [4] was -11.6% (inactive). The GLP1 secretion stimulation in [5] is -0.7% (inactive). Moreover, the inhibition of viability in [6] is 13.5% (inactive). For the same molecule, the viability decrease (inhibition) in [7] was -4.4% (inactive); in assay [8], 4.3% (inactive). The outcome in [9], in [12], in assay [13] and in [14] was inactive. Also, the results for the fold change in [15] (setting [19]) and in [15] (setting [20]) were 0.981 (inactive) and 0.433, respectively. Also, the cell count in assay [15] (setting [21]) worked out at 8560; in assay [15] (setting [22]), 8730. Also, the z-score is -0.283 (inactive) in [16] (setting [23]) and 0.0145 in assay [16] (setting [24]).

As to `c1cnc2cc3c(cc2n1)C1CNCC3C1`, the nuclear beta-catenin stimulation is -1.2% (inactive) in [1] (at 10 µM) and -0.4% in assay [1] (stimulation, at 2 µM). Moreover, the insulin secretion stimulation in assay [2] is 0.7% (inactive). In addition, in assay [3], the viability decrease is -3.9% (inactive). Further, the tube area decrease in assay [4] was 23.1% (inactive). For the same molecule, in [5], the GLP1 secretion stimulation was -4% (inactive). The inhibition of viability in [6] was -2.57% (inactive). The viability decrease (inhibition) in assay [7] is 9.4% (inactive); in assay [8], -12.7% (inactive). For the same molecule, the molecule was classed as inactive in assay [10], in assay [12], in assay [11], in assay [14] and in [17]. Moreover, the fold change in assay [15] (setting [19]) was 1.05 (inactive); in [15] (setting [20]), 1.76. For the same molecule, the cell count in assay [15] (setting [21]) came to 11200; in assay [15] (setting [22]), 10600. The z-score in assay [18] is 0.205 (inactive).

For the molecule `Cc1nnc(C(=O)NC(C)(C)c2nc(C(=O)NCc3ccc(F)cc3)c(O)c(=O)n2C)o1`, the nuclear beta-catenin stimulation is -0.2% (inactive) in [1] (at 10 µM) and 0.5% in [1] (stimulation, at 2 µM). Besides, the insulin secretion stimulation in [2] is 2.5% (inactive). In addition, the viability decrease in [3] was -5.9% (inactive). Moreover, the tube area decrease in [4] was 13.9% (inactive). Besides, the GLP1 secretion stimulation in [5] is -0.3% (inactive). Further, in assay [6], the inhibition of viability was 1% (inactive). For the same molecule, the results for the viability decrease (inhibition) in assay [7] and in [8] were 31.6% (inactive) and 6.7% (inactive), respectively. For the same molecule, the molecule was classed as inactive in [10], in assay [12], in [11] and in assay [14]. The fold change in assay [15] (setting [19]) was 0.902 (inactive); in [15] (setting [20]), 1.04. Besides, the values for the cell count in assay [15] (setting [21]) and in assay [15] (setting [22]) were 7710 and 8560, respectively. Moreover, the z-score in [16] (setting [23]) was -0.159 (inactive); in assay [16] (setting [24]), -0.0651.

A word on the IC50: it is the concentration that gives 50% inhibition. As for `C=CC(=O)Nc1cc2c(Nc3ccc(F)c(Cl)c3)ncnc2cc1OCCCN1CCOCC1`, the nuclear beta-catenin stimulation was 45.9% (active) in assay [1] (at 10 µM) and 9.2% in [1] (stimulation, at 2 µM). The insulin secretion stimulation in [2] is 1.6% (inactive). Besides, the viability decrease in [3] was 108% (active). The tube area decrease in assay [4] was 43.3% (active). Also, in assay [5], the GLP1 secretion stimulation is 2.8% (inactive). In addition, the inhibition of viability in assay [6] was 112% (active). For the same molecule, the values for the viability decrease (inhibition) in [7] and in assay [8] were 130% (active) and 101% (active), respectively. In addition, the AC50 in [9] is 18.7 µM (active); in assay [10], 5.9 µM (active); in [12] it was 6.61 µM (active); in assay [11] it was 14.8 µM (active); in assay [13] it was 9.34 µM (active). The IC50 in assay [14] was 5.25 µM (active).
